# From the supplement of paper PMC9492666
# Structures can show the parent of a compound that is named as a salt.
# System: HCC1937
# Assay: relative cell viability, compound + erastin, vs DMSO (fraction of DMSO control); higher = less growth inhibition
# Conditions: 72 h
# 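Also: viability read by CCK-8 kit in 96-well plates, part of a combination screen pairing lipid-metabolism-targeting compounds with erastin.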
row,Compound,relative cell viability
1,O=C(CN1CCN(C(=O)c2ccco2)CC1)Nc1cc(C(F)(F)F)ccc1Cl + CCOc1ccccc1-n1c(C(C)N2CCN(C(=O)COc3ccc(Cl)cc3)CC2)nc2ccccc2c1=O [erastin],0.638
2,CCCCCCCCCCOc1ccc(C(=O)Nc2cc(C(=O)NCCCC)ccc2SC)cc1 + CCOc1ccccc1-n1c(C(C)N2CCN(C(=O)COc3ccc(Cl)cc3)CC2)nc2ccccc2c1=O [erastin],0.739
3,CCCc1c(OCCCOc2ccc(OCC(=O)O)cc2)ccc(C(C)=O)c1O + CCOc1ccccc1-n1c(C(C)N2CCN(C(=O)COc3ccc(Cl)cc3)CC2)nc2ccccc2c1=O [erastin],0.752
4,CCc1c(-c2ccccc2)c(-c2ccccc2)nn1-c1ccccc1-c1cccc(OCC(=O)O)c1 + CCOc1ccccc1-n1c(C(C)N2CCN(C(=O)COc3ccc(Cl)cc3)CC2)nc2ccccc2c1=O [erastin],0.84
5,COC(=O)N(CC(=O)O)Cc1cccc(OCc2nc(-c3ccc(Cl)cc3)oc2C)c1 + CCOc1ccccc1-n1c(C(C)N2CCN(C(=O)COc3ccc(Cl)cc3)CC2)nc2ccccc2c1=O [erastin],0.734
6,O=C(O)/C=C/c1ccc(O)c(O)c1 [Caffeic Acid] + CCOc1ccccc1-n1c(C(C)N2CCN(C(=O)COc3ccc(Cl)cc3)CC2)nc2ccccc2c1=O [erastin],0.777
7,CCCCCCS(=O)(=O)NC(=O)c1ccc(CSCc2ccc(-c3ccccc3)cc2)cc1 + CCOc1ccccc1-n1c(C(C)N2CCN(C(=O)COc3ccc(Cl)cc3)CC2)nc2ccccc2c1=O [erastin],0.705
8,Cn1nc(C(=O)N(Cc2ccccc2)Cc2ccc(C(=O)O)cc2)c2c1-c1cc(Cl)ccc1OC2 [Nidufexor] + CCOc1ccccc1-n1c(C(C)N2CCN(C(=O)COc3ccc(Cl)cc3)CC2)nc2ccccc2c1=O [erastin],0.638
9,Nc1ccc(O)c(C(=O)O)c1 [Mesalamine] + CCOc1ccccc1-n1c(C(C)N2CCN(C(=O)COc3ccc(Cl)cc3)CC2)nc2ccccc2c1=O [erastin],0.772
10,CCOc1cc(CC(=O)N[C@@H](CC(C)C)c2ccccc2N2CCCCC2)ccc1C(=O)O [Repaglinide] + CCOc1ccccc1-n1c(C(C)N2CCN(C(=O)COc3ccc(Cl)cc3)CC2)nc2ccccc2c1=O [erastin],0.711
11,CN(CCOc1ccc(CC2SC(=O)NC2=O)cc1)c1ccccn1 (configuration not stated) [Rosiglitazone maleate] + CCOc1ccccc1-n1c(C(C)N2CCN(C(=O)COc3ccc(Cl)cc3)CC2)nc2ccccc2c1=O [erastin],0.824
12,CC[C@H](C)C(=O)O[C@H]1C[C@H](O)C=C2C=C[C@H](C)[C@H](CC[C@@H](O)C[C@@H](O)CC(=O)O)[C@H]21 [Pravastatin sodium] + CCOc1ccccc1-n1c(C(C)N2CCN(C(=O)COc3ccc(Cl)cc3)CC2)nc2ccccc2c1=O [erastin],0.909
13,CC(C)OC(=O)C(C)(C)Oc1ccc(C(=O)c2ccc(Cl)cc2)cc1 [Fenofibrate] + CCOc1ccccc1-n1c(C(C)N2CCN(C(=O)COc3ccc(Cl)cc3)CC2)nc2ccccc2c1=O [erastin],0.878
14,CC1(C)C[C@H]2C3=CC[C@@H]4[C@@]5(C)CC[C@H](O)[C@@](C)(CO)[C@@H]5CC[C@@]4(C)[C@]3(C)C[C@H](O)[C@@]2(CO)[C@@H](O)[C@@H]1O [Gymnemagenin] + CCOc1ccccc1-n1c(C(C)N2CCN(C(=O)COc3ccc(Cl)cc3)CC2)nc2ccccc2c1=O [erastin],0.918
15,CC(C)(O)[C@@H]1Cc2cc3ccc(=O)oc3cc2O1 [marmesin] + CCOc1ccccc1-n1c(C(C)N2CCN(C(=O)COc3ccc(Cl)cc3)CC2)nc2ccccc2c1=O [erastin],0.645
16,O=C1c2cc(CO)cc(O)c2C(=O)c2c(O[C@@H]3O[C@H](CO)[C@@H](O)[C@H](O)[C@H]3O)cccc21 [Aloe-emodin-8-O-beta-D-glucopyranoside] + CCOc1ccccc1-n1c(C(C)N2CCN(C(=O)COc3ccc(Cl)cc3)CC2)nc2ccccc2c1=O [erastin],0.493
17,C/C=C(\CC[C@@H](C)[C@H]1CC[C@H]2[C@@H]3CC=C4C[C@@H](O)CC[C@]4(C)[C@H]3CC[C@]12C)C(C)C [Fucosterol] + CCOc1ccccc1-n1c(C(C)N2CCN(C(=O)COc3ccc(Cl)cc3)CC2)nc2ccccc2c1=O [erastin],0.685
18,CC(C)(Oc1ccc(CCNC(=O)c2ccc(Cl)cc2)cc1)C(=O)O [Bezafibrate] + CCOc1ccccc1-n1c(C(C)N2CCN(C(=O)COc3ccc(Cl)cc3)CC2)nc2ccccc2c1=O [erastin],0.736
19,Cc1ccc(Oc2nc3cc(-c4ccc(-c5ccccc5)cc4)c(Cl)cc3[nH]2)cc1C(=O)O + CCOc1ccccc1-n1c(C(C)N2CCN(C(=O)COc3ccc(Cl)cc3)CC2)nc2ccccc2c1=O [erastin],0.553

row,Compound,relative cell viability
1,O=C(/C=C/c1ccc(/C=C/C(=O)Nc2ccc(C3=NCCN3)cc2)cc1)Nc1ccc(C2=NCCN2)cc1 + CCOc1ccccc1-n1c(C(C)N2CCN(C(=O)COc3ccc(Cl)cc3)CC2)nc2ccccc2c1=O [erastin],0.554
2,CC(C)(C)c1ccc(-c2nc3ccccc3[nH]2)cc1 + CCOc1ccccc1-n1c(C(C)N2CCN(C(=O)COc3ccc(Cl)cc3)CC2)nc2ccccc2c1=O [erastin],0.225
3,"COc1ccc(-c2coc3cc(OC)ccc3c2=O)cc1 [4',7-Dimethoxyisoflavone] + CCOc1ccccc1-n1c(C(C)N2CCN(C(=O)COc3ccc(Cl)cc3)CC2)nc2ccccc2c1=O [erastin]",0.313
4,CC(C)c1onc(-c2c(Cl)cccc2Cl)c1COc1ccc(/C=C/c2cccc(C(=O)O)c2)c(Cl)c1 + CCOc1ccccc1-n1c(C(C)N2CCN(C(=O)COc3ccc(Cl)cc3)CC2)nc2ccccc2c1=O [erastin],0.722
5,c1ccc([C@H]2CN3CCSC3=N2)cc1 [Levamisole hydrochloride] + CCOc1ccccc1-n1c(C(C)N2CCN(C(=O)COc3ccc(Cl)cc3)CC2)nc2ccccc2c1=O [erastin],0.768
6,C[C@@H]1OCC2(CCN(c3cnc(Sc4ccnc(N)c4Cl)c(N)n3)CC2)[C@@H]1N + CCOc1ccccc1-n1c(C(C)N2CCN(C(=O)COc3ccc(Cl)cc3)CC2)nc2ccccc2c1=O [erastin],0.553
7,O=C(O)c1c[nH]c2cc(Cl)c(-c3ccc(C4(O)CCC4)cc3)cc12 + CCOc1ccccc1-n1c(C(C)N2CCN(C(=O)COc3ccc(Cl)cc3)CC2)nc2ccccc2c1=O [erastin],0.599
8,Cc1ccc(C)c(OCCCC(C)(C)C(=O)O)c1 [Gemfibrozil] + CCOc1ccccc1-n1c(C(C)N2CCN(C(=O)COc3ccc(Cl)cc3)CC2)nc2ccccc2c1=O [erastin],0.688
9,CCN(CC)c1ccc(C=NNC(=O)c2ccncc2)c(O)c1 + CCOc1ccccc1-n1c(C(C)N2CCN(C(=O)COc3ccc(Cl)cc3)CC2)nc2ccccc2c1=O [erastin],0.254
10,O=C(Nc1ccc(C(O)(C(F)(F)F)C(F)(F)F)cc1)c1ccccc1Cl + CCOc1ccccc1-n1c(C(C)N2CCN(C(=O)COc3ccc(Cl)cc3)CC2)nc2ccccc2c1=O [erastin],0.769
11,CC[C@H]1[C@@H](O)[C@@H]2[C@H](CC[C@]3(C)[C@@H]([C@H](C)CCC(=O)O)CC[C@@H]23)[C@@]2(C)CC[C@@H](O)C[C@@H]12 [Obeticholic Acid] + CCOc1ccccc1-n1c(C(C)N2CCN(C(=O)COc3ccc(Cl)cc3)CC2)nc2ccccc2c1=O [erastin],0.616
12,O=C1C(SCCO)=C(SCCO)C(=O)c2ccccc21 + CCOc1ccccc1-n1c(C(C)N2CCN(C(=O)COc3ccc(Cl)cc3)CC2)nc2ccccc2c1=O [erastin],0.575
13,CC(c1cc2ccccc2s1)N(O)C(N)=O (configuration not stated) [Zileuton] + CCOc1ccccc1-n1c(C(C)N2CCN(C(=O)COc3ccc(Cl)cc3)CC2)nc2ccccc2c1=O [erastin],0.847
14,O=C1c2cccc(O)c2C(=O)c2c(O)cccc21 [Antrapurol] + CCOc1ccccc1-n1c(C(C)N2CCN(C(=O)COc3ccc(Cl)cc3)CC2)nc2ccccc2c1=O [erastin],0.735
15,CCN(CC)CCN(Cc1ccc(-c2ccc(C(F)(F)F)cc2)cc1)C(=O)Cn1c(SCc2ccc(F)cc2)nc(=O)c2c1CCC2 [Darapladib] + CCOc1ccccc1-n1c(C(C)N2CCN(C(=O)COc3ccc(Cl)cc3)CC2)nc2ccccc2c1=O [erastin],0.0574
16,O=C(Nc1ccc(C(O)(C(F)(F)F)C(F)(F)F)cc1)c1ccc(C(F)(F)F)cc1 + CCOc1ccccc1-n1c(C(C)N2CCN(C(=O)COc3ccc(Cl)cc3)CC2)nc2ccccc2c1=O [erastin],0.366
17,CN(C(=O)n1cnc(-c2ccc[n+]([O-])c2)c1)C1CCCCC1 + CCOc1ccccc1-n1c(C(C)N2CCN(C(=O)COc3ccc(Cl)cc3)CC2)nc2ccccc2c1=O [erastin],0.427
18,O=C(O)CN(CC(=O)O)c1ccccc1OCCOc1ccccc1N(CC(=O)O)CC(=O)O + CCOc1ccccc1-n1c(C(C)N2CCN(C(=O)COc3ccc(Cl)cc3)CC2)nc2ccccc2c1=O [erastin],0.597
